Several values for one entry are separate records, joined by “and”; a condition that tells them apart may be missing. Equal entries are not always repeated. Records with an inconclusive call do not appear. Some compounds were tested as several samples or in several runs, with calls that do not always agree. Activity calls are given as the source filed them. Unless noted, the call rests on the fitted dose curve.
How the values were obtained:
[1] = qHTS assay for small molecule agonists of the antioxidant response element (ARE) signaling pathway (AID 651741; active means well fitted activation curve with a large enough effect in the signal ratio; the % refers to the signal ratio; further: potency means the concentration at half of the fitted maximal effect; on activation: % of control where 0% means no effect); settings: HepG2 ARE-bla reporter, beta-lactamase FRET ratio, 16 h; series mostly up to 96 µM
Method in brief: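 Seeding 2,000 ARE-bla HepG2 cells per well preceded a 5 h incubation at 37 C/5% CO2 and a 16 h compound exposure at 37 C. Beta-lactamase reporter activity was then quantified by fluorescence after 2 h with LiveBLAzer B/G FRET substrate.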

[2] = qHTS assay for small molecule activators of the p53 signaling pathway (AID 651743; active means well fitted activation curve with a large enough effect in the signal ratio, not every such curve was filed as active; the % refers to the signal ratio; further: % of control where 0% means no effect); settings: HCT-116 p53RE-bla, beta-lactamase FRET ratio, 16 h; activation: stronger effect = higher value
Method in brief: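 Screen for p53 pathway agonists uses stably transfected p53RE-bla HCT-116 cells, 4,000 per well, treated 16 h at 37 C with compounds in DMSO.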

[3] = qHTS assay for small molecule activators of the nuclear factor-kappa B (NF-kB) signaling pathway (AID 651749; active means well fitted activation curve with a large enough effect in the signal ratio; the % refers to the signal ratio; further: % of control where 0% means no effect); settings: NF-kB-bla ME-180 cells, beta-lactamase FRET ratio, 16 h; stronger effect = higher value
Method in brief: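 Stably transfected ME-180 line; NF-kB response element upstream of beta-lactamase. Treatment: compound or DMSO, 16 hr. Detection: fluorescent FRET substrate.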

[4] = qHTS assay for small molecule disruptors of the mitochondrial membrane potential - 1 hr assay (AID 651754); settings: series mostly up to 92.2 µM; further: nearly all actives have a fitted effect of over 35% in size; further: potency means the concentration at half of the fitted maximal effect
Method in brief: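 HepG2 cells, attached overnight at 37C, were exposed to compound or DMSO vehicle for 1 hr at 37C, 5% CO2, then stained with Mito-MPS dye for 30 min. Red aggregate versus green monomer fluorescence reports membrane potential.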

[5] = qHTS assay for small molecule disruptors of the mitochondrial membrane potential - 5 hr assay (AID 651755); settings: JC-1-type ratio dye; series mostly up to 92.2 µM; further: nearly all actives have a fitted effect of over 40% in size; further: potency means the concentration at half of the fitted maximal effect
Method in brief: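 HepG2, 2,000 cells/well, overnight attach; cpd or DMSO 5 hr, 37C/5% CO2; Mito-MPS 30 min 37C; fluor 490/535 + 540/590 nm.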

[6] = biological target: Tumor necrosis factor (Homo sapiens) (UniProt P01375); experiment: qHTS assay to identify small molecules that stimulate Tumor Necrosis Factor-alpha (TNF-alpha) secretion (AID 651757; active means well fitted curve in the direction sought with a large enough effect in the signal ratio; the % refers to the signal ratio; further: 0% is about no effect); settings: Human cells, HTRF 665/615 ratio; series mostly up to 92.2 µM
Sequence of Tumor necrosis factor (Homo sapiens) (P01375 whole entry, looked up): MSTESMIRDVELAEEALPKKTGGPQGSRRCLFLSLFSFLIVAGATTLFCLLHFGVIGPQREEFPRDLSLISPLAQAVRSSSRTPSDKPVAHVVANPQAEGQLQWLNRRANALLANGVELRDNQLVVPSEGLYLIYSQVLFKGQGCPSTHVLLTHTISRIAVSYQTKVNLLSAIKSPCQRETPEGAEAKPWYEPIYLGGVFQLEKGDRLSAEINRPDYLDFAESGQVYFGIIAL
Method in brief: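 THP-1 cells were exposed to compounds for 17 hrs at 37 C, after which secreted TNF-alpha was measured by homogeneous HTRF (TR-FRET) using cryptate- and XL665-labeled anti-TNF-alpha antibodies, read after 3 hr at room temperature.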

Structure (SMILES) | Potency [1] | activation [2] | activation [3] | Potency [4] | Potency [5] | outcome [6]
O=C1c2ccccc2C(=O)C1C(=O)C(c1ccccc1)c1ccccc1 | 61.1 µM (active) | 23.1% (inactive) | -1.82% (inactive) | – | – | –
COP(=S)(OC)SCN1C(=O)c2ccccc2C1=O | – | 6.79% (inactive) | -2.37% (inactive) | – | – | –
CC(C)c1cccc(C(C)C)c1O | inactive | 0.635% (inactive) | 1.44% (inactive) | inactive | inactive | inactive
C[C@]1(O)CC[C@H]2[C@@H]3CCC4=CC(=O)CC[C@]4(C)[C@@]3(F)[C@@H](O)C[C@@]21C | – | -1.51% (inactive) | -0.7% (inactive) | inactive | inactive | inactive
Nc1ccc([As](=O)(O)O)cc1 | inactive | -0.538% (inactive) | -0.596% (inactive) | – | – | –
COP(=S)(OC)Oc1ccc(SC)c(C)c1 | inactive | -1.52% (inactive) and -0.273% (inactive) | -0.287% (inactive) and 1.27% (inactive) | – | inactive | inactive
CCC(C)(C)c1ccc(O)cc1 | inactive | 0.115% (inactive) and -4.79% (inactive) | -2.14% (inactive) and 1.1% (inactive) | – | – | inactive
Nc1nc(N)nc(NC2CC2)n1 | inactive | -0.84% (inactive) | -2.39% (inactive) | – | – | –
CC1(C)C(C=C(Cl)Cl)C1C(=O)OC(C#N)c1cccc(Oc2ccccc2)c1 (stereo unspecified) | – | -1.45% (inactive) | 1.83% (inactive) | – | – | –
CC(=O)N1CCN(c2ccc(OC[C@H]3CO[C@](Cn4ccnc4)(c4ccc(Cl)cc4Cl)O3)cc2)CC1 | 30.6 µM (active) | – | – | – | – | –
COP(=S)(OC)Oc1cc(Cl)c(Cl)cc1Cl | 24.3 µM (active) | -3.16% (inactive) | -1.3% (inactive) | – | – | –
Oc1ccccc1 | inactive and 1000 µM (active) | – | – | – | – | –
COC(=O)C(c1ccccc1)C1CCCCN1 (stereo unspecified) | – | -1.5% (inactive) and -3.75% (inactive) | 0.137% (inactive) and 0.745% (inactive) | inactive | inactive | inactive
Nc1ccccc1 | inactive | 1.3% (inactive) | – | – | – | inactive
O=C(O)c1cc(O)c(O)c(O)c1 | 4.22 µM (active) | – | – | – | – | –
C[C@]12CCC(=O)C=C1CC[C@@H]1[C@@H]2CC[C@@]2(C)[C@H]1CC[C@]2(C)O | – | 5.56% (inactive) | – | – | – | inactive
[N-]=[N+]=CC(=O)OC[C@H](N)C(=O)O | inactive | -0.27% (inactive) | -0.449% (inactive) | – | – | –
Oc1ccc(Cl)cc1 | – | -2.59% (inactive) | -0.964% (inactive) | – | – | inactive
CC(C)NC(C)C | inactive | -4.28% (inactive) | -1.54% (inactive) | – | – | inactive
Nc1ccccc1C(=O)O | – | -0.0398% (inactive) | 1.57% (inactive) | – | – | inactive
O=C1c2ccccc2C(=O)c2ccccc21 | – | 3.87% (inactive) | -2.5% (inactive) | – | – | –
NCCc1ccc(O)cc1 | inactive | -2.23% (inactive) | -0.88% (inactive) | – | inactive | inactive
CN1C[C@H](C(=O)N[C@]2(C)O[C@@]3(O)[C@@H]4CCCN4C(=O)[C@H](Cc4ccccc4)N3C2=O)C=C2c3cccc4[nH]cc(c34)C[C@H]21 | 37.6 µM (active) | -2.39% (inactive) and -2.48% (inactive) | – | 11.9 µM (active) | 11.9 µM (active) | –
CCOC(=O)CC(SP(=S)(OC)OC)C(=O)OCC (stereo unspecified) | 48.6 µM (active) | -1.29% (inactive) and 0.916% (inactive) and -0.523% (inactive) | -3.4% (inactive) and -2.42% (inactive) | inactive | inactive | inactive
CCCCCCCCCCCCCCCC(=O)OC(C)C | 54.5 µM (active) | – | – | – | – | –
Clc1ccc(C(c2ccc(Cl)cc2)C(Cl)(Cl)Cl)cc1 | 66.8 µM (active) | 2.65% (inactive) | 2.81% (inactive) | inactive | inactive | inactive
CCOP(=S)(OCC)Oc1ccc2c(C)c(Cl)c(=O)oc2c1 | – | -4.7% (inactive) | – | – | – | –
COc1cc(OC)c(OC)cc1C=O | inactive | -3.74% (inactive) | 2% (inactive) | inactive | inactive | inactive
CC(C)(C)c1ccc(O)cc1 | inactive | -2.47% (inactive) | – | – | – | –
CCCC(C)(COC(N)=O)COC(N)=O | inactive | 1.72% (inactive) and -1.16% (inactive) | 0.11% (inactive) and -1.2% (inactive) | inactive | inactive | inactive
